Sampled rows, rich in hits. Any-hit rate of the full collection: about 0.63%.
FXIIa mix inh: factor XIIa (human) inhibition, mixture screen. P00748. purified FXIIa, fluorogenic substrate, pooled mixtures. inhibition, % at 5 µM. actives 0.2% (n = 62,000). AID 684;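 further: 0% = enzyme without compound and 100% = no enzyme blank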
LYP inh 2: inhibitors of human LYP (PTPN22) phosphatase | actives 0.21% (n = 96,000) | inhibition, % at 2 µM | recombinant LYP catalytic domain, DiFMUP fluorescence;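 active means inhibition at 2 µM at or above a set limit, the screen mean plus 3 SD, cut at about 24% in these data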;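 further: 0% = DMSO with enzyme and 100% = enzyme fully blocked by orthovanadate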
LYP act: activators of human LYP (PTPN22) phosphatase; recombinant LYP, DiFMUP fluorescence; 0 = plate median, 100 = signal doubled; activation, % at 2 µM; actives 0.11% (n = 96,000);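 active means activation at 2 µM above a set limit, the mean plus 5 SD, cut at about 37% in these data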
MKP-1 inh: human dual specificity phosphatase 1 inhibition | inhibition, %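 (compounds tested at a single concentration somewhere between 10 and 100 µM)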 | recombinant MKP-1, OMFP hydrolysis fluorescence | actives 0.15% (n = 65,000) | P28562;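 active means inhibition above about 50%, limit read from the data; inconclusive means inhibition over screen mean plus 3 SD, below that limit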;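 further: 0% = DMSO max control wells and 100% = wells with enzyme stopped by NaOH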
Target sequence (P28562 whole entry, looked up): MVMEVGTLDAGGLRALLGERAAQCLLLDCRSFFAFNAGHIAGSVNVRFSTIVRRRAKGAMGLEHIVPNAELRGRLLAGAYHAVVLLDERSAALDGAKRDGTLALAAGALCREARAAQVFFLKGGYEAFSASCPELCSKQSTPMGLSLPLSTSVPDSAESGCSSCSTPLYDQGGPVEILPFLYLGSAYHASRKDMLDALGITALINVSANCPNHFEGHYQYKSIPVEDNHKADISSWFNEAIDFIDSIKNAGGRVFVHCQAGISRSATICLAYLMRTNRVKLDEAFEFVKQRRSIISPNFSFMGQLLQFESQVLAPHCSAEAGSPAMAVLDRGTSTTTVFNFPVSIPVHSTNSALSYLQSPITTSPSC
Cdc25B block: human M-phase inducer phosphatase 2 inhibition; P30305; recombinant Cdc25B, OMFP fluorescence Ex485/Em525; inhibition, %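 (compounds tested at 10 µM final in the well)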; actives 0.1% (n = 65,000); in the data active means inhibition above about 50%
FXIa inh mix: inhibitors of human coagulation factor XIa, pooled mixtures; P03951; purified FXIa, fluorogenic substrate; inhibition, % at 5 µM; actives 0.19% (n = 62,000); AID 680;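 further: each value is inhibition by a whole ten-compound pool holding the compound; 0% = enzyme with no mixture and 100% = wells lacking enzyme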
Starred values were filed as active, the others as inactive; ? = inconclusive; / = no result given. Unless noted, no stated cut-off is given here; in the data, active means inhibition above about 20% (passing the limit was not always enough); inactive means the rest.

SMILES	FXIIa mix inh	LYP inh 2	LYP act	MKP-1 inh	Cdc25B block	FXIa inh mix
O=C(CSc1nc2ccccc2c(=O)[nH]1)Nc1ccc(S(=O)(=O)N2CCCC2)cc1	1.9	6.8	-8.1	53.2*	0.0	0.1
S=c1[nH]nc(COc2ccccc2)n1/N=C/C(Cl)=C/c1ccccc1	/	28.2*	-25.5	/	/	/
Cc1cc2c(N)cccc2nn1	1.5	/	/	8.2	52.0*	5.3
Cc1ccc(NC(=S)N2CCC(N(C)CC3CCCO3)CC2)c(C)c1 (stereo unspecified)	/	3.4	-4.1	/	/	/
O=C(CCC(=O)OC(C(=O)c1ccccc1)c1ccccc1)Nc1ccccc1 (stereo unspecified)	/	24.5*	-27.6	/	/	/
CN(C(=O)c1ccc(NC(=O)c2cnccn2)cc1)C1CCCCC1	-20.6	/	/	4.5	-8.2	7.5
COc1ccccc1NC(=O)c1cc(S(=O)(=O)N2CCOCC2)ccc1Cl	32.2*	-9.7	4.2	1.7	-6.2	3.8
Clc1ccc(C2=C3CCCCn4c(-c5ccccc5)c[n+](c43)C2)cc1	/	26.4*	-23.6	/	/	/
O=C(CSc1nc2ccccc2c2nc3ccccc3n12)NCc1ccco1	-18.2	29.7*	-25.2	40.8	-12.6	3.4
CCCCCCCC(=O)NNC(=O)CCC(=O)O	/	14.1	-11.6	/	/	/
O=c1cc(N2CCc3ccccc3C2)[nH]c(=O)n1C1CCCCC1	35.0*	0.7	-0.1	-1.3	13.4	2.5
Cc1cc(C)cc(-n2c3nc4ccccc4nc3c3c(=O)n(Cc4ccco4)cnc32)c1	13.3	38.0*	-35.8	11.5	9.1	3.6
Cc1ccc(-c2cc(C(=O)N/N=C\c3cnn(C)c3C)c3ccccc3n2)cc1C	/	2.1	-3.4	/	/	/
C=CCn1c(SCC(=O)NCc2ccc3c(c2)OCO3)nnc1C1COc2ccccc2O1 (stereo unspecified)	12.8	8.9	-9.2	24.3	-14.2	33.4*
CCOC(=O)c1sc(NCC2CCCO2)nc1C (stereo unspecified)	2.2	2.3	-5.6	30.1	-8.6	7.7
CCCc1cc(C(=O)N2CCN(c3ccccc3C)CC2)cs1	3.0	9.3	-12.4	4.1	0.9	7.9
O=C(Nc1ccc(Cl)c(C(F)(F)F)c1)NC1CC2CCCC(C1)N2C1CC1 (stereo unspecified)	/	-3.7	3.1	/	/	/
Cc1nc(=O)c(-c2ccccc2)c(C)n1-c1ccc(O)c(C(=O)O)c1	0.7	/	/	7.8	-1.1	4.2
COc1nc2c(s1)C(=O)NCCC2	20.5*	-8.5	6.8	-8.1	1.1	7.0
CN1CCN(c2c3c(c(C#N)c4nc5ccccc5n24)CCCC3)CC1	/	/	/	-17.5	10.9	/
CCOC(=O)CSc1nnnn1-c1cc(OC)c(Cl)cc1OC	8.5	-0.3	-1.3	5.7	50.8*	18.8
N/N=c1\sc2ccccc2n1-c1ccccc1	/	9.9	-7.2	/	/	/
CC(=O)OCCNc1cc(N2CCN(C)CC2)c2noc3c2c1C(=O)c1ccccc1-3	-13.4	/	/	-5.5	-5.6	7.4
O=C1C(Cl)=C(N2CCCCC2)C(=O)N1c1ccccc1Cl	5.2	2.3	2.2	-2.5	-6.8	21.7*
CCc1cc(C(=O)OC)c(N2C(=O)C3C4C=CC(C4)C3C2=O)s1 (stereo unspecified)	51.6*	-2.8	1.7	11.7	4.1	6.9
SMILES	FXIIa mix inh	LYP inh 2	LYP act	MKP-1 inh	Cdc25B block	FXIa inh mix
C=CCOc1ccccc1/C=N/O	4.1	9.3	-10.1	-17.7	5.3	-0.7
O=C(Nc1cccc(C(F)(F)F)c1)N(Cc1ccc(Cl)cc1)CC(O)C(F)(F)F (stereo unspecified)	/	7.6	-4.9	/	/	/
CCCn1c(NCc2ccc(C)o2)nc2ccccc21	10.3	-5.8	4.5	6.1	-10.2	25.7*
O=C(CCl)Nc1ccc(Oc2cnc3ccccc3n2)cc1	/	7.1	-4.0	/	/	/
COc1ccc2c(C)cc(SCC(=O)Nc3c(C)n(C)n(-c4ccccc4)c3=O)nc2c1	/	47.1*	-46.0	/	/	/
Cc1ccc[n+](C(C)C(=O)Nc2ccc(C)c([N+](=O)[O-])c2)c1 (stereo unspecified)	/	-6.8	11.0	/	/	/
Cc1ccccc1N1CCN(C(=O)c2ccccc2NC(=O)C2CC=CCC2C(=O)O)CC1 (stereo unspecified)	/	3.8	-3.2	/	/	/
COC(=O)Cc1c(C)c2c(OCc3nn[nH]n3)cc(C)cc2oc1=O	24.2*	2.5	-2.4	-20.6	2.2	-4.3
COc1cccc(-n2nnnc2SCC(=O)Nc2ccc3c(c2)OCCO3)c1	/	4.0	-3.3	/	/	/
CCn1nc(C(=O)OCC(=O)c2cc(C)n(Cc3cccs3)c2C)c2ccccc2c1=O	-19.6	24.2*	-19.3	17.4	-9.4	5.0
COc1ccc2cc(CN(Cc3ccco3)C(c3nnnn3C3CCCCC3)C(C)C)c(=O)[nH]c2c1 (stereo unspecified)	5.5	26.3*	-23.2	0.4	-10.1	0.0
Cc1cc(C)n(Cc2cc(C)c(Cn3nc(C)cc3C)cc2C)n1	-4.6	/	/	3.3	-1.8	6.2
Cc1cc(-c2ccccc2C(=O)NCc2ccccc2)on1	5.0	6.1	-6.9	0.3	-6.4	26.7*
CN(C)CCNC(=O)c1cc2ccccc2oc1=O	21.3*	-3.6	2.9	-2.5	-7.8	3.4
Cc1ccc(-n2nc(C)c3cc(C(=O)O)sc32)cc1	15.3	-0.9	0.1	-2.2	2.1	18.8
O=[N+]([O-])c1ccc(NCCCNS(=O)(=O)c2ccc(Cl)cc2)c(Cl)c1	/	1.9	0.7	/	/	/
CCC(C(=O)Nc1cc(C)nn1-c1nc(C)cc(C)n1)c1ccccc1 (stereo unspecified)	19.8	-2.9	2.6	33.0	66.3*	-1.4
N/C(COc1ccccc1)=N\NC(=O)c1cccnc1Oc1ccccc1	/	-1.8	3.5	/	/	/
CCOC(=O)C1CCN(Cc2cnc(Oc3ccc(N)cc3)s2)CC1	/	-5.3	8.9	/	/	/
Cc1ccc(C(=O)CC(=O)c2cccc(F)c2)c(O)c1	/	-10.3	8.8	/	/	/
CCN(C(=O)c1cc2cccc(OC)c2oc1=O)c1ccccc1	18.5	-1.6	-1.6	6.0	0.4	2.8
Cc1cccc(N(CC(=O)NC2CCCCC2)C(=O)CCC(=O)Nc2cc(C)ccn2)c1	-30.8	/	/	5.3	1.5	-0.3
COc1ccc(S(=O)(=O)Nc2ccc(S(=O)(=O)N3CCCCC3)cc2)cc1	2.9	25.1*	-24.6	0.4	-7.9	2.4
CCN(CC(=O)NC)S(=O)(=O)c1ccc(Br)cc1	10.3	11.3	-11.4	3.5	-7.9	8.8
O=C(CSc1nc2ccccc2o1)Nc1cc(C(F)(F)F)ccc1N1CCOCC1	/	-0.4	2.2	/	/	/
O=C(c1ccco1)N1CCN(c2cc(=O)n(C3CCCCC3)c(=O)[nH]2)CC1	11.2	-13.4	14.0	1.4	64.8*	-0.9
O=C(c1ccc(Cl)cc1)c1oc2ccccc2c1CS(=O)(=O)c1ccccc1	/	5.1	-1.4	/	/	/

Screening data (PubChem)
